Assay results from PubChem BioAssay.

Tests used:
[1] = tested on: Human papillomavirus type 1a protein E7 (residues 44-93); experiment: small molecules binding HPV E7 44-93 – biochemical, small-molecule microarray, residues 44-93, 635 nm fluorescence, primary screen (AID 1108); settings: fluorescence 635 nm, higher = more signal;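 note: E7 fragment applied at 1 µg/mL in TBST for 1 h at 4 C; score combines spot fluorescence with its signal to noise ratio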
[2] = hepatitis C replication reporter changes, two-sided – Huh7 cells, luciferase reporter, HCV replication inhibitor project, primary screen (AID 1109); settings: Huh7 HCV replicon luciferase reporter, 48 h; higher = more signal;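 note: huh7 hepatoma cells harbouring a luciferase neomycin HCV replicon reporter; luciferase luminescence as measure of HCV replicon replication; test concentration not given here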
[3] = target: Left-right determination factor 2 (Homo sapiens) (UniProt O00292); experiment: small molecules binding LEFTY2 protein – biochemical, small-molecule microarray, 635 nm fluorescence scan, primary screen (AID 1110); settings: higher = more signal
[4] = target: Calmodulin-1 (Homo sapiens) (UniProt P0DP23); experiment: small molecules binding calmodulin-1 with EGTA – biochemical, small-molecule microarray, Cy5-labelled CALM1, profiling panel (AID 1111); settings: Cy5-CALM1 binding fluorescence, higher = more signal;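 note: labelled calmodulin applied in Tris saline Tween buffer holding calcium plus EGTA and DTT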
[5] = target: Calmodulin-1 (Homo sapiens) (UniProt P0DP23); experiment: small molecules binding Ca-loaded calmodulin-1 – biochemical, small-molecule microarray, Cy5-labelled CALM1, plus calcium, artefact control for SMM control-protein annotation, profiling panel (AID 1112); settings: Cy5-CALM1 binding fluorescence, higher = more signal;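 note: score merges spot fluorescence with signal to noise from triplicate slides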
[6] = probe aWnt5a binding to arrayed compounds – biochemical, biotinylated probe, 635/667 nm fluorescence, primary screen (AID 1113); settings: small-molecule microarray, higher = more signal;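 note: score merges 667 nm fluorescence intensity with signal-to-noise per printed feature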
[7] = probe aShh binding to arrayed compounds – biochemical, biotinylated probe, 635/667 nm fluorescence, primary screen (AID 1114); settings: small-molecule microarray, higher = more signal;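 note: probe is biotin-labelled aShh protein from a stem cell growth factor screen; measures binding of labelled protein to compounds printed on the slide; score merges feature fluorescence at 667 nm with signal-to-noise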
[8] = probe aNog binding to arrayed compounds – biochemical, biotinylated probe, 635/667 nm fluorescence, primary screen (AID 1115); settings: small-molecule microarray, higher = more signal;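 note: probe is biotinylated aNog protein used at 0.15 µg/mL for 1 h at 4 C; z-score combines 667 nm fluorescence of each spot with its signal to noise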
[9] = target: Torsin-1A-interacting protein 1 (Homo sapiens) (UniProt Q5JTV8); experiment: compound microarray binding of lysate hLAP1 – cell lysate, small-molecule microarray, COS7 lysate, 635/667 nm fluorescence, primary screen (AID 1116); settings: 635 nm fluorescence, higher = more signal
[10] = target: Alpha-bungarotoxin (Bungarus multicinctus) (UniProt P60615); experiment: compounds binding labelled alpha-BTX control protein – biochemical, small-molecule microarray, Alexa647 label, 635/667 nm fluorescence, artefact control for SMM control protein annotation, profiling panel (AID 1117); settings: alpha-BTX-A647 binding fluorescence, higher = more signal
Sequence of Alpha-bungarotoxin (Bungarus multicinctus) (P60615 whole entry, looked up): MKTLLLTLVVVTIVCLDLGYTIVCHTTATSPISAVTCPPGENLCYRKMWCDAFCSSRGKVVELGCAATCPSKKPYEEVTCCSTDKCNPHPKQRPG

Sequence of Torsin-1A-interacting protein 1 (Homo sapiens) (Q5JTV8 whole entry, looked up): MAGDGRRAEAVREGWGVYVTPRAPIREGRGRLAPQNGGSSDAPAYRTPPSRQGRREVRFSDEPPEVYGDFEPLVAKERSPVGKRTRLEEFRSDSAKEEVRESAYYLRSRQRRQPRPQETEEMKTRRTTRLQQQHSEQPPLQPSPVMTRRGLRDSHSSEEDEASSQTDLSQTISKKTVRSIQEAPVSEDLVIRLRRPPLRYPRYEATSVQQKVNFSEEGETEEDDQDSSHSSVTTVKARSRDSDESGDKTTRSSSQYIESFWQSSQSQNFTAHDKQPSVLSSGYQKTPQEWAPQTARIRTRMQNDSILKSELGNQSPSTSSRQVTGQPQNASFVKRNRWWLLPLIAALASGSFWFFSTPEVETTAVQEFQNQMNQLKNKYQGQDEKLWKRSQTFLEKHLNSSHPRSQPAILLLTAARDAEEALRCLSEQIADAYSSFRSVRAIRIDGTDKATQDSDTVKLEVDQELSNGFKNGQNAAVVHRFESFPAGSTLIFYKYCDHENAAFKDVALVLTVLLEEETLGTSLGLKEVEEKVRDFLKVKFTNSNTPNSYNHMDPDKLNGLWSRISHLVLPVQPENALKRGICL
Sequence of Left-right determination factor 2 (Homo sapiens) (O00292 whole entry, looked up): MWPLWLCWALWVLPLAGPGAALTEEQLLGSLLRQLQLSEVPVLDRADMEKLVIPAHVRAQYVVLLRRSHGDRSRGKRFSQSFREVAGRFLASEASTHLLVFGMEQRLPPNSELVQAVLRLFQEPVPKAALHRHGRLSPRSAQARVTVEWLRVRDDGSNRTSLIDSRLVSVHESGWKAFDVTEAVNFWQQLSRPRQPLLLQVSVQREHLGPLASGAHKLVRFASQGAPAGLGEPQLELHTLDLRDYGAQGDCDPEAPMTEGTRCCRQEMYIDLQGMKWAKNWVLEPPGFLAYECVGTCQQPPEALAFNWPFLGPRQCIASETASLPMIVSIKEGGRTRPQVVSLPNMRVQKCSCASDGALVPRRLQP

SMILES | composite z-score [1] | z-score [2] | composite z-score [3] | composite z-score [4] | composite z-score [5] | composite z-score [6] | composite z-score [7] | composite z-score [8] | composite z-score [9] | composite z-score [10]
[N-]=[N+]=NCc1ccccc1C[C@@]1(C(=O)NCCN2CCOCC2)N=C(c2ccc(OCCCO)cc2)O[C@@H]1c1ccccc1 | 1.39 | -2.6 | -0.58 | 1.26 | 0.683 | 0.0391 | 0.358 | 0.35 | 1.06 | 1.19
Cc1ccc(S[C@]2(C(=O)NC(C)C)CC(=O)N(Cc3ccccc3)[C@@H]2c2ccc(CO)cc2)cc1 | -0.905 | -1.36 | -1.82 | -0.0379 | 0.175 | -0.124 | -0.2 | 0.0258 | -0.142 | 0.329
C=C(C(=O)CC[C@@H](OC(=O)c1ccccc1-c1ccccc1C(=O)O)c1ccc(CO)o1)C(C)C | 0.476 | -1.53 | 0.367 | -0.236 | -0.86 | -0.118 | -0.349 | -0.295 | 1.27 | 0.101
CCOC(=O)C1=CCC(c2ccncc2)N(S(=O)(=O)c2ccc(C)cc2)C1 (stereo not given) | 1.47 | -2.8 | 0.502 | 1.61 | 0.276 | -0.0125 | -0.154 | -0.389 | 2.15 | 0.842
Cc1c(NC(=O)/C(C#N)=C/C=C/c2ccc([N+](=O)[O-])cc2)c(=O)n(-c2ccccc2)n1C | 0.572 | -1.71 | 0.328 | 1.97 | 0.72 | -0.0792 | -0.0769 | 0.457 | 1.37 | 1.13
CN(C)C(=O)[C@]1(CCS(=O)(=O)c2ccccc2)N=C(c2ccc(OCCCO)cc2)O[C@@H]1c1ccccc1CN=[N+]=[N-] | 0.924 | -2.39 | -0.0755 | 1.98 | 0.68 | 0.0215 | -0.0891 | 0.463 | 1.48 | 1.71
CC(CO)N1C(=O)[C@@H]2[C@H]3C(=O)OCC=C[C@H]3OC23C=CCN(c2ccc4ccccc4c2)C(=O)[C@@H]13 (stereo not given in full) | -1.55 | -0.418 | -2.64 | -0.505 | 0.0117 | -0.174 | -0.0035 | 0.474 | -1.14 | -0.674
COc1cccc(C)c1NC(=O)O[C@H]1[C@H](OC(=O)Nc2ccc3c(c2)OCO3)[C@H](OC(=O)Nc2ccc3c(c2)OCO3)[C@@H](OC)O[C@@H]1CO | 1.47 | -0.466 | 0.262 | 1.6 | -0.406 | 0.122 | 0.715 | 0.351 | 0.305 | 1.57
COCCOC(=O)N1C(=O)[C@@]2(c3cc(C#CCNC(N)=O)ccc31)[C@H](C(=O)N1CCN(c3ncccn3)CC1)[C@H]1C(=O)O[C@H](c3ccccc3)[C@H](c3ccccc3)N1[C@@H]2c1ccc(O)cc1 | -0.381 | 0.894 | -1.67 | -0.777 | -0.686 | -0.408 | -0.461 | -0.294 | -0.92 | 0.165
COc1ccc([Si](C)(C)[C@H]2[C@H](CC(=O)N3CCC[C@H]3CO)O[C@@]3(C(=O)N(Cc4cccc(N5CCCCC5=O)c4)c4ccccc43)[C@@H]2C)cc1 | 1.3 | -2.54 | 0.854 | 0.733 | 0.222 | -0.101 | 0.396 | 0.381 | 1.06 | 1.22
C[C@]1(C(=O)O)c2ccccc2C(=O)N(Cc2cc(C(F)(F)F)cc(C(F)(F)F)c2)[C@H]1c1ccc(CO)cc1 | 0.966 | 1.07 | -0.255 | -0.076 | -1.16 | -0.145 | -0.214 | 0.081 | -0.0827 | 0.764
CCOC(=O)C[C@H]1[C@H](OC(=O)c2ccc(-c3ccccc3)cc2)[C@@H](NC(=O)C2CCCCC2)c2cc(OCCCO)ccc2N1C(=O)Cc1ccc(OC)cc1 | 0.612 | -1.57 | 0.4 | 1.07 | 0.881 | -0.0523 | -0.571 | -0.638 | 0.527 | 0.333
CC(C)c1ccc(NN2C(C(O)c3ccccc3)C=CC3C(=O)N(c4ccccc4)C(=O)C32)cc1 (stereo not given) | 1.33 | 0.618 | -0.636 | 0.793 | 0.7 | 0.235 | 0.171 | 0.0811 | 0.588 | 1.67
O=C1O[C@H](c2ccccc2)[C@H](c2ccccc2)N2[C@H]1[C@@H](C(=O)O)[C@]1(C(=O)Nc3ccc(C#CC4(O)CCCCCC4)cc31)[C@H]2c1ccccc1OCCO | 1.11 | -2.11 | 0.39 | 1.99 | 1.03 | 0.0839 | 0.459 | 0.938 | 0.727 | 1.95
COC(=O)[C@H]1N=C(c2ccc(OCCCO)cc2)O[C@H]1c1ccccc1N=[N+]=[N-] | 1.05 | -1.78 | -0.223 | 0.203 | 0.28 | 0.16 | 0.468 | 1.29 | 0.451 | 1.08
O=C1c2ccccc2[C@](Cc2ccccc2I)(C(=O)NCCN2CCOCC2)[C@H](c2ccc(CO)cc2)N1Cc1ccccc1C(F)(F)F | 1.4 | -2.44 | -0.325 | 0.799 | 0.492 | -0.0721 | -0.221 | -0.43 | 0.598 | 0.787
COc1ccc([Si](C)(C)[C@H]2[C@H](CC(=O)N3CCC[C@H]3CO)O[C@@]3(C(=O)N(C)c4ccccc43)[C@@H]2C)cc1 | 0.442 | -0.812 | 0.239 | -0.13 | 0.297 | -0.0721 | -0.0368 | -0.0094 | 1.13 | 0.557
